# According to PubChem BioAssay:
# Activity calls are given as the source filed them. Unless noted, the rule behind the calls is not given here.
# Columns and labels:
# [1] = A549 cell viability effects, profiling panel, calcein-AM fluorescence, 48 h, basal (AID 1162); details: higher = more signal; note: test concentration not given here
# [2] = adipocyte viability effects, profiling panel, cell-based, 3T3-L1 adipocytes, calcein-AM fluorescence, 48 h, basal (AID 1163); details: 3T3-L1 adipocytes viability, higher = more signal; note: test concentration not given here
# [3] = HepG2 cell viability effects, profiling panel, calcein-AM fluorescence, 48 h, basal (AID 1164); details: higher = more signal; note: test concentration not given here
# [4] = MM1S cell viability effects, profiling panel, calcein-AM fluorescence, 48 h, basal (AID 1165); details: higher = more signal;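 note: viability of MM1S multiple myeloma cells under basal unstimulated conditions; test concentration not given here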
# [5] = basal RPMI8226 viability, no added stimulus, profiling panel, cell-based, calcein-AM fluorescence, 48 h, PK04 Diversity Set (AID 1166); details: RPMI8226 myeloma viability, higher = more signal;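 note: cells grown under basal conditions without added stimulus; test concentration not given here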
# [6] = basal HepG2 mitochondrial membrane potential changes, profiling panel, cell-based, JC-1 fluorescence, 24 h, 100 nL compound (AID 1167); details: higher = more signal; note: test concentration not given here
# [7] = basal 3T3-L1 adipocyte mitochondrial potential changes, profiling panel, cell-based, JC-1 fluorescence, 3T3-L1 adipocytes, 24 h, 100 nL compound (AID 1168); details: JC-1 mitochondrial fluorescence, higher = more signal, called active from +8 up or from −8 down; note: test concentration not given here
# [8] = basal RPMI8226 mitochondrial membrane potential changes, profiling panel, cell-based, JC-1 fluorescence, 24 h, 100 nL compound (AID 1169); details: RPMI8226 myeloma, JC-1 mitochondrial potential fluorescence, higher = more signal; note: test concentration not given here
# [9] = basal MM1S mitochondrial membrane potential changes, profiling panel, cell-based, JC-1 fluorescence, 24 h, 100 nL compound (AID 1170); details: higher = more signal; note: test concentration not given here
# [10] = A549 lung cancer cell viability effects, profiling panel, resazurin fluorescence, 24 h, PK04 Diversity Set (AID 1171); details: higher = more signal, called active from +8 up or from −8 down; note: test concentration not given here
# [11] = HepG2 liver cancer cell viability effects, profiling panel, resazurin fluorescence, 24 h, PK04 Diversity Set (AID 1172); details: higher = more signal; note: test concentration not given here
# [12] = basal S. cerevisiae growth modulation, no modifier, primary screen, OD600, strain BY4716, 24 h, basal condition (AID 1173); details: OD600, 24 h, higher = more signal, called active from +8 up or from −8 down
# [13] = MM1S myeloma cell viability, profiling panel, resazurin fluorescence, basal, 24 h, PK04 Diversity Set (AID 1174); details: higher = more signal, called active from +8 up or from −8 down;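 note: MM1S multiple myeloma cell line; test concentration not given here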
# [14] = biological target: Dihydroorotate dehydrogenase (quinone), mitochondrial (Plasmodium falciparum (isolate 3D7)) (UniProt Q08210); experiment: PfDHODH enzyme inhibitors, primary screen, biochemical, C-terminal His tag, absorbance 600 nm (AID 1175); details: DCIP absorbance 600 nm, higher = more signal, called active from +8 up or from −8 down;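 note: recombinant parasite enzyme with a five histidine tag at its C terminus; test concentration not given here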
# [15] = P. aeruginosa biofilm formation inhibitors, primary screen, strain PAO1, LB-PBS medium, absorbance 600 nm (AID 1176); note: test concentration not given here; details: P. aeruginosa PAO1 growth/biofilm, A600, 12 h; higher = more signal
# [16] = S. cerevisiae RM11-1a growth modifiers, primary screen, strain RM11-1a, OD600, basal, 24 h (AID 1177); details: OD600, 24 h, higher = more signal, called active from +8 up or from −8 down;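 note: cultures grown under basal conditions with no added stressor; test concentration not given here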
# [17] = E. coli acrAB mutant growth effects, primary screen, E. coli filamentation inducers, strain DRC39, OD650, 24 h (AID 1178); details: higher = more signal, called active from +8 up or from −8 down;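 note: growth measured as culture turbidity by optical density at 650 nm; test concentration not given here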
# [18] = E. coli acrAB mutant growth effects, primary screen, E. coli filamentation inducers, strain DRC39, OD650, 48 h (AID 1179);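 note: screen aims at cell division blockers that make cells filament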; details: E. coli DRC39 delta-acrAB growth, higher = more signal, called active from +8 up or from −8 down
# [19] = RPMI8226 myeloma cell viability, profiling panel, resazurin fluorescence, basal, 24 h, PK04 Diversity Set (AID 1180); details: higher = more signal;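 note: RPMI8826 multiple myeloma cell line at 5000 cells per well; test concentration not given here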
# [20] = biological target: E3 ubiquitin-protein ligase XIAP (Homo sapiens) (UniProt P98170); experiment: XIAP binders, primary screen, biophysical, small-molecule microarray, fluorescence 635 nm (AID 1181); details: small-molecule microarray binding, higher = more signal;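 note: score merges 667 nm emission and signal to noise over triplicate slides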
# E3 ubiquitin-protein ligase XIAP (Homo sapiens), sequence (P98170 whole entry, looked up): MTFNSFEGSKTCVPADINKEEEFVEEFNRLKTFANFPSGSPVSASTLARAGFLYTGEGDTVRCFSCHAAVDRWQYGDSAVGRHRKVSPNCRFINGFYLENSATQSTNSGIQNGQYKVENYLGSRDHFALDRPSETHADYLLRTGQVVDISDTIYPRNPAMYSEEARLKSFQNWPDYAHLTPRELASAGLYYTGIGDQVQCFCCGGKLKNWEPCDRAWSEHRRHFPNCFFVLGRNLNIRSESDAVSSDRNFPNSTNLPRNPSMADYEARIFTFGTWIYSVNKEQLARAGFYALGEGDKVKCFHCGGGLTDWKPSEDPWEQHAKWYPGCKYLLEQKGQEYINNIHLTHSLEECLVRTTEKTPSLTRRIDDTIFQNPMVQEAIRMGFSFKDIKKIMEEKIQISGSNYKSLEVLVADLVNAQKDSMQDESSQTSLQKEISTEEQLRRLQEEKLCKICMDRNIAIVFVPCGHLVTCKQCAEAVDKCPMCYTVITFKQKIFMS
# Dihydroorotate dehydrogenase (quinone), mitochondrial (Plasmodium falciparum (isolate 3D7)), sequence (Q08210 whole entry, looked up): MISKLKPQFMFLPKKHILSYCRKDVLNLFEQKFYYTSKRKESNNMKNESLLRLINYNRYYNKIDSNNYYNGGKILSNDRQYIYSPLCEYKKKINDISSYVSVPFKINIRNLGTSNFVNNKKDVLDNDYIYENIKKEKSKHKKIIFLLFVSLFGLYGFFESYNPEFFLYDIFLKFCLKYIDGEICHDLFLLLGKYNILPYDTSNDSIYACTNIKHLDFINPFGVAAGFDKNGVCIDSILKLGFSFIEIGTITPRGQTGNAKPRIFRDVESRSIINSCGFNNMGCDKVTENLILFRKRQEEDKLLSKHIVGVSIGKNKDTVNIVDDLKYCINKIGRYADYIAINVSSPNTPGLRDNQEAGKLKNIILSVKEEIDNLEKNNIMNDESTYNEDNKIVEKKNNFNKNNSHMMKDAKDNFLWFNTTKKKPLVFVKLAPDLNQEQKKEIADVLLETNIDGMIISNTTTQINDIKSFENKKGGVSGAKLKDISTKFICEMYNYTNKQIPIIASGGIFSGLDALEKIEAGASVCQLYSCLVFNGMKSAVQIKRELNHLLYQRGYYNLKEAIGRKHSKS
smiles,measurement,setting,value
Cc1ccccc1C(O)C1C=CC2C(=O)N(c3ccccc3)C(=O)C2N1Nc1ccc(C#N)cc1 (stereo not given),z-score,[1],0.916
same,z-score,[2],-0.175
same,z-score,[3],2.03
same,z-score,[4],-0.113
same,z-score,[5],0.0872
same,z-score,[6],0.258
same,z-score,[7],-1.55 (inactive)
same,z-score,[8],-0.472
same,z-score,[9],0.99
same,z-score,[10],0.682 (inactive)
same,z-score,[11],-0.709
same,z-score,[12],-0.257 (inactive)
same,z-score,[13],0.132 (inactive)
same,composite z-score,[14],0.513 (inactive)
same,z-score,[15],1.26 (inactive)
same,z-score,[16],0.302 (inactive)
same,z-score,[17],0.493 (inactive)
same,z-score,[18],0.0888 (inactive)
same,z-score,[19],-0.0953
same,composite z-score,[20],0.198
COC(=O)[C@@]1(Cc2ccc(OC)cc2)[C@H]2c3cc(C(=O)N(C)C)n(Cc4ccc(C)c(F)c4F)c3C[C@H]2CN1C(=O)c1ccccc1,z-score,[1],-1.81
same,z-score,[2],-0.484
same,z-score,[3],-1.15
same,z-score,[4],-1.34
same,z-score,[5],-1.5
same,z-score,[6],0.00937
same,z-score,[7],-0.589 (inactive)
same,z-score,[8],0.817
same,z-score,[9],-1.3
same,z-score,[10],1.41 (inactive)
same,z-score,[11],0.819
same,z-score,[12],1.45 (inactive)
same,z-score,[13],0.468 (inactive)
same,composite z-score,[14],0.164 (inactive)
same,z-score,[15],0.0944 (inactive)
same,z-score,[16],2.26 (inactive)
same,z-score,[17],0.423 (inactive)
same,z-score,[18],-0.373 (inactive)
same,z-score,[19],1.37
same,composite z-score,[20],0.385
COC(=O)C1=CC(c2ccc(CO)cc2)=CC(c2cccs2)N(Cc2cccc(OC(F)(F)F)c2)C=C1C(=O)OC (stereo not given),z-score,[1],-0.425
same,z-score,[2],0.531
same,z-score,[3],-0.282
same,z-score,[4],-1.63
same,z-score,[5],-2.08
same,z-score,[6],-0.908
same,z-score,[7],-1.25 (inactive)
same,z-score,[8],-0.838
same,z-score,[9],-0.459
same,z-score,[10],-0.0711 (inactive)
same,z-score,[11],-0.55
same,z-score,[12],-0.871 (inactive)
same,z-score,[13],-1.67 (inactive)
same,composite z-score,[14],-5.67 (inactive)
same,z-score,[15],0.683 (inactive)
same,z-score,[16],1.62 (inactive)
same,z-score,[17],0.0045 (inactive)
same,z-score,[18],-0.964 (inactive)
same,z-score,[19],-0.701
same,composite z-score,[20],0.109
COC(=O)Cn1c(C(=O)N2CCCC2)cc2c1C[C@H]1CN(C(=O)c3ccccc3)[C@@](Cc3ccc(OC)cc3)(C(=O)OC)[C@@H]21,z-score,[1],-0.643
same,z-score,[2],-0.574
same,z-score,[3],0.0447
same,z-score,[4],-1.72
same,z-score,[5],-2.24
same,z-score,[6],1.49
same,z-score,[7],-1.1 (inactive)
same,z-score,[8],-0.623
same,z-score,[9],-1.95
same,z-score,[10],-1.09 (inactive)
same,z-score,[11],0.101
same,z-score,[12],1.5 (inactive)
same,z-score,[13],-2.14 (inactive)
same,composite z-score,[14],-0.632 (inactive)
same,z-score,[15],0.259 (inactive)
same,z-score,[16],0.569 (inactive)
same,z-score,[17],-0.506 (inactive)
same,z-score,[18],-0.031 (inactive)
same,z-score,[19],-2.1
same,composite z-score,[20],0.311
C=C(C(=O)CC[C@H](OC(=O)c1ccccc1-c1ccccc1C(=O)O)c1ccc(CO)o1)C(C)C,z-score,[1],-0.473
same,z-score,[2],-0.284
same,z-score,[3],-0.396
same,z-score,[4],-0.263
same,z-score,[5],0.0025
same,z-score,[6],-0.906
same,z-score,[7],-0.244 (inactive)
same,z-score,[8],0.374
same,z-score,[9],0.668
same,z-score,[10],0.529 (inactive)
same,z-score,[11],-0.256
same,z-score,[12],0.656 (inactive)
same,z-score,[13],0.192 (inactive)
same,composite z-score,[14],-0.976 (inactive)
same,z-score,[15],0.98 (inactive)
same,z-score,[16],1.73 (inactive)
same,z-score,[17],0.101 (inactive)
same,z-score,[18],0.0357 (inactive)
same,z-score,[19],0.951
same,composite z-score,[20],-0.153
COC(=O)[C@@]1(Cc2ccc(OC)cc2)[C@H]2c3cc(C(=O)N(C)C)n(CCc4ccc(OC)c(Br)c4)c3C[C@H]2CN1C(=O)c1ccccc1,z-score,[1],-1.55
same,z-score,[2],-1.08
same,z-score,[3],-0.992
same,z-score,[4],-1.6
same,z-score,[5],-4.57
same,z-score,[6],2.92
same,z-score,[7],-1.39 (inactive)
same,z-score,[8],-0.855
same,z-score,[9],-2.23
same,z-score,[10],-1.39 (inactive)
same,z-score,[11],-0.575
same,z-score,[12],1.36 (inactive)
same,z-score,[13],-2.09 (inactive)
same,composite z-score,[14],0.125 (inactive)
same,z-score,[15],1.22 (inactive)
same,z-score,[16],0.961 (inactive)
same,z-score,[17],-0.307 (inactive)
same,z-score,[18],-0.025 (inactive)
same,z-score,[19],-3.63
same,composite z-score,[20],-0.0848
Cc1ccc(N2C(=O)c3ccccc3[C@@H](C(=O)NCC(F)(F)F)[C@@H]2c2ccc(CO)cc2)nc1,z-score,[1],0.312
same,z-score,[2],0.603
same,z-score,[3],0.471
same,z-score,[4],0.0049
same,z-score,[5],0.51
same,z-score,[6],1.04
same,z-score,[7],0.884 (inactive)
same,z-score,[8],-0.223
same,z-score,[9],0.0421
same,z-score,[10],0.547 (inactive)
same,z-score,[11],0.129
same,z-score,[12],-0.789 (inactive)
same,z-score,[13],1.21 (inactive)
same,composite z-score,[14],-0.417 (inactive)
same,z-score,[15],0.429 (inactive)
same,z-score,[16],-0.872 (inactive)
same,z-score,[17],0.419 (inactive)
same,z-score,[18],0.127 (inactive)
same,z-score,[19],0.607
same,composite z-score,[20],-0.227
COc1cc(CO)cc(I)c1O[C@H]1C=C(C(=O)NCCO)C[C@@H](N(CC2CCCCC2)C(=O)c2cc3ccccc3oc2=O)[C@@H]1O,z-score,[1],0.846
same,z-score,[2],-0.5
same,z-score,[3],0.206
same,z-score,[4],1.01
same,z-score,[5],-1.1
same,z-score,[6],0.919
same,z-score,[7],-0.294 (inactive)
same,z-score,[8],-0.806
same,z-score,[9],-0.467
same,z-score,[10],-0.206 (inactive)
same,z-score,[11],0.479
same,z-score,[12],-0.514 (inactive)
same,z-score,[13],0.308 (inactive)
same,composite z-score,[14],-0.23 (inactive)
same,z-score,[15],0.343 (inactive)
same,z-score,[16],0.372 (inactive)
same,z-score,[17],0.663 (inactive)
same,z-score,[18],0.283 (inactive)
same,z-score,[19],0.393
same,composite z-score,[20],-0.12
COC(=O)C(CC#Cc1ccc2c(c1)[C@]1(C(=O)N2)[C@H](C(=O)N2CCCCCCC2)[C@H]2C(=O)O[C@H](c3ccccc3)[C@H](c3ccccc3)N2[C@@H]1c1ccc(O)cc1)C(=O)OC,z-score,[1],0.654
same,z-score,[2],1.27
same,z-score,[3],0.294
same,z-score,[4],-1.25
same,z-score,[5],-0.248
same,z-score,[6],-0.21
same,z-score,[7],-0.0509 (inactive)
same,z-score,[8],0.145
same,z-score,[9],-1.15
same,z-score,[10],-0.429 (inactive)
same,z-score,[11],0.436
same,z-score,[12],-0.636 (inactive)
same,z-score,[13],0.636 (inactive)
same,composite z-score,[14],-0.665 (inactive)
same,z-score,[15],0.473 (inactive)
same,z-score,[16],-0.016 (inactive)
same,z-score,[17],-0.177 (inactive)
same,z-score,[18],-0.312 (inactive)
same,z-score,[19],0.402
same,composite z-score,[20],0.0512
